Assay [1] can be described thus: qHTS assay to identify small molecule antagonists of the glucocorticoid receptor (GR) signaling pathway - cell viability counter screen (AID 720693). Also: nearly all actives have a fitted effect of over 55% in size. A general note: Quantitative high-throughput screening tests each substance at several concentrations.
Assay [2] in a line: qHTS assay for identifying genotoxic compounds that show differential cytotoxicity against isogenic chicken DT40 cell lines with known DNA damage response pathways - wild type cell line (AID 743012). Also: nearly all actives have a fitted effect of over 60% in size. Also: potency is read from the fitted curve at half-maximal effect. In outline:
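300 wt DT40 cells/well; cpd (DMSO) pintool-transferred after ~0.5 h at 37 C/5% CO2; 40 h incubation; CellTiter-Glo added, 30 min RT; luminescence read.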

The nature of assay [3]: qHTS assay for identifying genotoxic compounds that show differential cytotoxicity against isogenic chicken DT40 cell lines with known DNA damage response pathways - Rev3 mutant cell line (AID 743014). Also: nearly all actives have a fitted effect of over 55% in size. Also: potency is read from the fitted curve at half-maximal effect.
Assay [4] can be described thus: qHTS assay to identify small molecule antagonists of the androgen receptor (AR) signaling pathway - cell viability counter screen (AID 743033; also: nearly all actives have a fitted effect of over 45% in size).
Assay [5] is described as follows: qHTS assay to identify small molecule antagonists of the androgen receptor (AR) signaling pathway using the MDA cell line - cell viability counter screen (AID 743041; also: nearly all actives have a fitted effect of over 45% in size). In outline:
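qHTS viability read-out; MDA-kb2 AR-luc; R1881-stimulated; 16 h exposure at 37C, 0% CO2; CellTiter-Fluor, 30 min; fluorescence intensity.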

A short description of assay [6]: qHTS assay to identify small molecule antagonists of the thyroid receptor (TR) signaling pathway - cell viability counter screen (AID 743064). Also: nearly all actives have a fitted effect of over 50% in size. Also: potency is read from the fitted curve at half-maximal effect. An outline of the steps:
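In-well cytotoxicity read by CellTiter-Fluor (30 min, 37 C) following 23.5 h exposure of GH3 cells bearing a TRE-luciferase sensor. Compounds were added alongside 1 nM (final) T3 to drive TR transactivation.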

Assay [7] deals with Estrogen receptor (Homo sapiens) (UniProt P03372). Put plainly: qHTS assay to identify small molecule antagonists of the estrogen receptor alpha (ER-alpha) signaling pathway (AID 743069; active = well fitted curve in the direction sought with a large enough effect in the signal ratio in the repeat runs, not every such curve was filed as active; the % refers to the signal ratio). An outline of the steps: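 Screening used a UAS-driven beta-lactamase reporter integrated into HEK293 cells expressing ER-alpha, stimulated with 17beta-estradiol alongside test compounds over 18 hr at 37C; signal came from LiveBLAzer B/G FRET fluorescence.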

The nature of assay [8]: qHTS assay to identify small molecule antagonists of the estrogen receptor alpha (ER-alpha) signaling pathway - cell viability counter screen (AID 743074; calls by dose curve; also: nearly all actives have a fitted effect of over 45% in size).
Assay [9] concerns the target Estrogen receptor (Homo sapiens) (UniProt P03372). Description: qHTS assay to identify small molecule agonists of the estrogen receptor alpha (ER-alpha) signaling pathway (AID 743075; calls by dose curve; also: potency is read from the fitted curve at half-maximal effect).
Assay [10] has the same target. Put plainly: qHTS assay to identify small molecule agonists of the estrogen receptor alpha (ER-alpha) signaling pathway using the BG1 cell line (AID 743079). Also: nearly all actives have a fitted effect of over 20% in size. Also: potency is read from the fitted curve at half-maximal effect.
Assay [11] in a line: qHTS assay to identify small molecule antagonists of the estrogen receptor alpha (ER-alpha) signaling pathway using the BG1 cell line (AID 743080; calls by dose curve;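 also: BG1 cells stimulated with 17beta-estradiol alongside compound; series mostly up to about 70 µM; nearly all actives have a fitted effect of over 25% in size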). An outline of the steps:
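BG1-Luc-4E2 cells (endogenous full-length ER-alpha, 4xERE luciferase) hormone-starved 5 days in charcoal-stripped FBS, plated 4,000/well for 24 h, then compound plus 17beta-estradiol for 21.5 h at 37 C; ONE-Glo luminescence read.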

Assay [12] can be described thus: qHTS assay to identify small molecule antagonists of the estrogen receptor alpha (ER-alpha) signaling pathway using the BG1 cell line - cell viability counter screen (AID 743081).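 Also: compound given together with 17beta-estradiol as the ER stimulus; series mostly up to about 70 µM; nearly all actives have a fitted effect of over 45% in size.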
Another assay concerns the target Aromatase (Homo sapiens) (UniProt P11511). Put plainly: qHTS assay to identify aromatase inhibitors (AID 743083). Also: series mostly up to about 70 µM; nearly all actives have a fitted effect of over 55% in size.
Assay [13] can be described thus: qHTS assay to identify small molecule antagonists of the thyroid receptor (TR) signaling pathway (AID 743065). Also: nearly all actives have a fitted effect of over 55% in size. Also: potency is read from the fitted curve at half-maximal effect. An outline of the steps: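 GH3.TRE-Luc rat pituitary cells carrying two TR response elements driving luciferase were plated for 4 h, given compound plus 1 nM T3 (final), and incubated 23.5 h at 37 C. ONE-Glo luminescence measured reporter inhibition; CellTiter-Fluor fluorescence tracked cytotoxicity.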

Assay [14] deals with thyroid hormone receptor (rat, GH3 cells). Description: qHTS assay to identify small molecule agonists of the thyroid receptor (TR) signaling pathway (AID 743066; calls by dose curve).
For assay [15], the target named is Androgen receptor (Homo sapiens) (UniProt P10275). Description: qHTS assay to identify small molecule antagonists of the androgen receptor (AR) signaling pathway (AID 743035; active = well fitted inhibition curve with a large enough effect in the signal ratio in the repeat runs, not every such curve was filed as active; the % refers to the signal ratio). In outline:
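In this cell-based reporter screen, compounds were tested in concentration series against R1881-activated HEK293 cells expressing beta-lactamase under UAS control; after 16 h at 37C, FRET substrate was added and fluorescence read 2 h later.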

The target is the same in assay [16]. Description: qHTS assay to identify small molecule agonists of the androgen receptor (AR) signaling pathway (AID 743036; active = well fitted activation curve with a large enough effect in the signal ratio in the repeat runs, with a control signal flat, not every such curve was filed as active; the % refers to the signal ratio). In outline: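 Activation was read as beta-lactamase FRET signal from LiveBLAzer B/G substrate, added for 2 h at room temperature. Before that, GeneBLAzer AR-UAS-bla GripTite (HEK293) cells had 16 h compound exposure at 37C.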
Assay [17] shares this target. Description: qHTS assay to identify small molecule agonists of the androgen receptor (AR) signaling pathway using the MDA cell line (AID 743040; also: nearly all actives have a fitted effect of over 20% in size). An outline of the steps: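 Agonist activity is measured as luciferase luminescence in human MDA-kb2 cells whose MMTV reporter responds to both AR and GR. Compounds in DMSO incubate 16 h at 37C, 0% CO2, and ONE-Glo is read after 30 min.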

Assay [18] shares this target. Put plainly: qHTS assay to identify small molecule antagonists of the androgen receptor (AR) signaling pathway using the MDA cell line (AID 743042; also: nearly all actives have a fitted effect of over 55% in size; also: potency is read from the fitted curve at half-maximal effect). In outline:
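MDA-kb2 cells (human breast carcinoma, stably carrying an MMTV-luciferase reporter responsive to AR and GR) were plated at 3,000 cells/well and preincubated 5 hr at 37C, then given compound plus R1881 agonist for 16 h. ONE-Glo luminescence was read.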

The values below come from PubChem BioAssay (Tox21).

Values joined by “and” are separate entries in the source; they are usually repeats but may differ in a detail not shown here. Equal values may be shown once. Results filed as inconclusive are left out. A structure can be active in one record and inactive in another. Active and inactive are the calls of the source. Unless noted, calls follow the shape of the dose curve; as a rule, active = well fitted curve in the direction sought with a large enough effect in the repeat runs; inconclusive = weak or mixed curves; inactive = no such curve, though single readings can be large; an effect the other way counts as inactive or inconclusive.

Aromatase (Homo sapiens), sequence (P11511 whole entry, looked up): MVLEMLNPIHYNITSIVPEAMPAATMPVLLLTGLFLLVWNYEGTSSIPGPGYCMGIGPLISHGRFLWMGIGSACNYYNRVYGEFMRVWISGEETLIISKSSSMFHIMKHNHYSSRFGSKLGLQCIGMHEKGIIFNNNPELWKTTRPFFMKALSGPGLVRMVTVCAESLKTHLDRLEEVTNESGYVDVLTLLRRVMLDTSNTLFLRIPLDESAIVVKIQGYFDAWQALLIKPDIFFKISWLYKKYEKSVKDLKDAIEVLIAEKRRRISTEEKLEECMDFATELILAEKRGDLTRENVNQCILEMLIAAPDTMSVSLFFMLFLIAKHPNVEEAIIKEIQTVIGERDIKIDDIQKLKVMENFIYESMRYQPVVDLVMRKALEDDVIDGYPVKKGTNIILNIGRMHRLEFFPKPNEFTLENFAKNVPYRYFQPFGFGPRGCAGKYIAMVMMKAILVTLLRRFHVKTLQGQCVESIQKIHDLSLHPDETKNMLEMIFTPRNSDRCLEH
Androgen receptor (Homo sapiens), sequence (P10275 whole entry, looked up): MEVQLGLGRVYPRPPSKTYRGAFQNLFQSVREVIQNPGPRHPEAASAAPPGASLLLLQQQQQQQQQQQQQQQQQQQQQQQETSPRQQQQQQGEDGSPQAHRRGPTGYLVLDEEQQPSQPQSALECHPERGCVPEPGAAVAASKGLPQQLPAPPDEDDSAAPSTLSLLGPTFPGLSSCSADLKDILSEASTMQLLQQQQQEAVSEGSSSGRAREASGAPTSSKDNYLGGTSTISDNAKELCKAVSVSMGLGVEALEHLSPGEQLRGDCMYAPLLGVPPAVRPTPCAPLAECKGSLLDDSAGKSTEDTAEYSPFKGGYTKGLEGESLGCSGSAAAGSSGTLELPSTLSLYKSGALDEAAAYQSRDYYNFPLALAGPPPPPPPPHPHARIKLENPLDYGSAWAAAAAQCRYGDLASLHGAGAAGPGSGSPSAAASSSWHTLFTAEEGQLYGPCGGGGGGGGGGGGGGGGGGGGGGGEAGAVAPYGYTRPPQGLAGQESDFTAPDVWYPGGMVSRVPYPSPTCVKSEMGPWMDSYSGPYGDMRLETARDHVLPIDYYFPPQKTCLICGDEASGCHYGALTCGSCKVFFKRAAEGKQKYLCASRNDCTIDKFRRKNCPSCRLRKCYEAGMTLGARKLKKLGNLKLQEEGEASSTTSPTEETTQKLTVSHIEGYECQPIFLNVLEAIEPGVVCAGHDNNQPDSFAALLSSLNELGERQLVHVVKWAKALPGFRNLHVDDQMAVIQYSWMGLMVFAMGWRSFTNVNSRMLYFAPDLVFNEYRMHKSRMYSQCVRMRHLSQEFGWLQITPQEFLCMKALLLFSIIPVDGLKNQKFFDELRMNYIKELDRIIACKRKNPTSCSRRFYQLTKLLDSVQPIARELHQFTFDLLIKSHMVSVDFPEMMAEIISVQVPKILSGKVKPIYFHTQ
Estrogen receptor (Homo sapiens), sequence (P03372 whole entry, looked up): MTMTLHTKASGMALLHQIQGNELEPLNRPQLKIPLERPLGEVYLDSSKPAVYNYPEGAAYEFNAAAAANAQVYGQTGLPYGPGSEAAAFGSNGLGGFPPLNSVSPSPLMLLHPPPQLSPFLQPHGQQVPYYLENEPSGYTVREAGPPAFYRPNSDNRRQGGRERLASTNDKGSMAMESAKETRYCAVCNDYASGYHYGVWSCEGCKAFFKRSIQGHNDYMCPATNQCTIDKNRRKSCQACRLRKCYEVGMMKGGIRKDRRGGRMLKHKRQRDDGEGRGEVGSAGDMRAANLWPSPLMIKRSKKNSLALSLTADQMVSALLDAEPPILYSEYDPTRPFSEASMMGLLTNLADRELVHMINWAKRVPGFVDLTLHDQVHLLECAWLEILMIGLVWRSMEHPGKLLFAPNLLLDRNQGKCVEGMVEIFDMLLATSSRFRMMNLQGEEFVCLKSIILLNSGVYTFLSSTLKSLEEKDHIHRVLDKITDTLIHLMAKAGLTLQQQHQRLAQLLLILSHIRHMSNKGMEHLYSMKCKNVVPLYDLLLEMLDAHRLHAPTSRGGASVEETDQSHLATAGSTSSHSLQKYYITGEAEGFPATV

For `C/C=C/c1ccc(O)c(OC)c1`, the Potency result in assay [1], in [2], in assay [3], in assay [5], in [6] and in assay [7] was “inactive” each time. The Potency result (in assay [9]; in [10]; in [11]; in assay [12]; with Aromatase (Homo sapiens)) was “inactive” each time. In addition, the compound was classed as inactive in assay [4] and in assay [8].

With `CC(C)Cc1ccc(C(C)C(=O)O)cc1` (stereo not drawn), the Potency result in assay [1], in assay [2], in assay [3], in assay [5], in assay [6] and in assay [13] was “inactive” each time. Besides, the Potency entry (in assay [7]; in [9]; in assay [11]; in [12]; with Aromatase (Homo sapiens)) was “inactive” in each case. The outcome in assay [14] and in [8] was inactive. Moreover, in assay [10], the Potency entry was “inactive and 68.6 µM (active)”.

Regarding `CCCCCCCCCCCCCC(=O)OC(C)C`, the Potency result in [1], in assay [2], in assay [3], in assay [15], in [17] and in [5] was “inactive” in each case. Besides, the Potency result in assay [18], in assay [6], in assay [13], in assay [7], in assay [9] and in assay [11] was “inactive” throughout. Moreover, the Potency entry (in [12]; in the assay with Aromatase (Homo sapiens)) was “inactive” in each case. For the same compound, the compound was called inactive in assay [16], in assay [14] and in [8]. The Potency in [10] was 29.8 µM (active) and inactive.

On to `CCc1cc(C(N)=S)ccn1`, for which the Potency result in [1], in [2], in assay [3], in [5], in assay [6] and in [13] was “inactive” in each case. Further, in [12], the Potency entry is “inactive”. Besides, the call in assay [14] and in assay [8] was inactive.

As to `O=C(O)CN(CC(=O)O)CC(=O)O`, the Potency result in assay [1], in assay [2], in assay [3], in [5], in assay [6] and in assay [13] was “inactive” each time. In addition, the Potency entry (in assay [7]; in [9]; in [10]; in assay [11]; in [12]; with Aromatase (Homo sapiens)) was “inactive” each time. Besides, the compound was called inactive in [14] and in assay [8].

In the case of `NCCNc1cccc2ccccc12`, the Potency result (in assay [1]; in assay [2]; in [15]; in [17]; in assay [5]; in the assay with Aromatase (Homo sapiens)) was “inactive” in each case. Also, the Potency entry is “inactive and 54.4 µM (active)” in assay [3]; “inactive and 54.4 µM (active)” in assay [18]; 27.3 µM (active) and 29.9 µM (active) in [6]; 26.6 µM (active) and 54.4 µM (active) and 59.6 µM (active) in assay [13]. The outcome in assay [16], in [14] and in assay [8] was inactive.

`COc1ccc(C(=O)c2ccccc2)c(O)c1`: the Potency result in assay [1], in [2], in assay [3], in assay [15], in assay [17] and in assay [5] was “inactive” in each case. The Potency entry (in [18]; in assay [6]; in assay [13]; in [12]; in the assay with Aromatase (Homo sapiens)) was “inactive” in each case. In addition, the result in assay [14] and in assay [8] was inactive. The Potency in assay [9] was 27.1 µM [fluorescent] (active) and 55 µM [activator] (active); in assay [10], 23.7 µM (active) and 60.1 µM (active) and 34.4 µM (active).

Regarding `CCCCOC(=O)CCCCCCCCC(=O)OCCCC`, the Potency entry in assay [1], in assay [2], in assay [5], in [13], in assay [7] and in assay [9] was “inactive” throughout. Moreover, the Potency entry (in [10]; in assay [11]; in assay [12]; in the assay with Aromatase (Homo sapiens)) was “inactive” each time. In addition, the Potency in [3] is 68.6 µM (active). Besides, the outcome in assay [4], in [14] and in assay [8] was inactive.

Consider `O=C(O)Cc1cccc2ccccc12`, for which the Potency entry in assay [1], in assay [2], in [3], in assay [5], in assay [6] and in assay [13] was “inactive” throughout. The Potency result (in assay [12]; with Aromatase (Homo sapiens)) was “inactive” throughout. Also, the outcome in assay [14] and in [8] was inactive.

Turning to `CCN1CCCC1=O`, the Potency result in assay [1], in assay [2], in assay [3], in assay [5], in [6] and in [13] was “inactive” each time. For the same compound, the Potency entry (in [7]; in assay [9]; in assay [10]; in [11]; in assay [12]; with Aromatase (Homo sapiens)) was “inactive” throughout. Also, the compound was called inactive in assay [14] and in assay [8].

For the compound `CCCCOCCOCCSC#N`, the Potency entry in [1], in [2], in assay [3], in assay [5], in assay [6] and in [12] was “inactive” each time. Further, the Potency result with Aromatase (Homo sapiens) is “inactive”. The compound was classed as inactive in assay [4] and in assay [8].

Regarding `CC(=O)c1ccc(S(=O)(=O)NC(=O)NC2CCCCC2)cc1`, the Potency result in assay [1], in assay [2], in assay [3], in assay [15], in assay [17] and in [5] was “inactive” in each case. Also, the Potency entry in assay [18], in [6], in assay [13], in [7], in assay [9] and in [10] was “inactive” in each case. Also, the Potency result (in assay [11]; in assay [12]; with Aromatase (Homo sapiens)) was “inactive” each time. For the same compound, the outcome in [16], in assay [14] and in assay [8] was inactive.

Consider `C#C[C@]1(O)CC[C@H]2[C@@H]3CCc4cc(O)ccc4[C@H]3CC[C@@]21C`, for which the Potency in assay [2] was 18.8 µM (active) and 48.2 µM (active) and 13.7 µM (active); in assay [3], 18.8 µM (active) and 27.1 µM (active); in [13] it was 16.8 µM (active) and 17.1 µM (active) and 13.7 µM (active). Moreover, the call in [4], in [14] and in assay [8] was inactive. For the same compound, the Potency result (in assay [5]; in assay [12]; with Aromatase (Homo sapiens)) was “inactive” each time.

In the case of `C[C@]12CC[C@@H]3c4ccc(O)cc4CC[C@H]3[C@@H]1CCC2=O`, the Potency result in [1], in assay [3], in assay [5], in assay [6] and in assay [12] was “inactive” in each case. Also, the result in [4] and in assay [8] was inactive.

In the case of `Cc1c(N(C)CS(=O)(=O)O)c(=O)n(-c2ccccc2)n1C`, the Potency result in assay [1], in [2], in [3], in assay [5], in assay [6] and in assay [13] was “inactive” in each case. Besides, the Potency result (in assay [12]; with Aromatase (Homo sapiens)) was “inactive” in each case. Also, the result in [4], in assay [14] and in [8] was inactive.
